# Sampled rows, rich in hits. Any-hit rate of the full collection: about 3.7%.
# ANO1 block: blocks the mouse calcium-activated chloride channel TMEM16A. HEK293 TMEM16A/YFP iodide influx fluorescence, ionomycin. normalized B-score (activity score, 25-100; higher = stronger inhibition) at 10 µM. hit rate 1.2% among 310,000. AID 588511;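 active = ratio plate-corrected score three or more library SD toward inhibition, starting fluorescence score within five deviations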;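 note: score derived from kinetic fluorescence span divided by baseline fluorescence per well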
# TMEM16A act: activators or potentiators of mouse TMEM16A chloride channel | Q8BHY3 | HEK293 TMEM16A/YFP-H148Q/I152L, iodide quench fluorescence; hits give low values | B-score at 10 µM | hit rate 0.3% among 340,000 | AID 623877;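 active = fluorescence-ratio B-score plate-corrected deviation score at least 3 library SD below zero, with starting fluorescence score within 5 deviations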;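 note: channel opened by trigger with iodide after compound preincubation; score built on the fluorescence ratio of max minus min over baseline; more negative score means more quench and so TMEM16A activation or potentiation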
# CHT PAM: human CHT allosteric activation; Q9GZV3; CHT-expressing cells, membrane potential dye, choline EC20; hits give high values; LV-AA mutant CHT in HEK293 cells; B-score at 10 µM; hit rate 0.49% among 310,000;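 active = initial fluorescence not abnormally high and integrated response B-score, plate-corrected, over 3 SD above library mean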
# Target sequence (Q9GZV3 whole entry, looked up): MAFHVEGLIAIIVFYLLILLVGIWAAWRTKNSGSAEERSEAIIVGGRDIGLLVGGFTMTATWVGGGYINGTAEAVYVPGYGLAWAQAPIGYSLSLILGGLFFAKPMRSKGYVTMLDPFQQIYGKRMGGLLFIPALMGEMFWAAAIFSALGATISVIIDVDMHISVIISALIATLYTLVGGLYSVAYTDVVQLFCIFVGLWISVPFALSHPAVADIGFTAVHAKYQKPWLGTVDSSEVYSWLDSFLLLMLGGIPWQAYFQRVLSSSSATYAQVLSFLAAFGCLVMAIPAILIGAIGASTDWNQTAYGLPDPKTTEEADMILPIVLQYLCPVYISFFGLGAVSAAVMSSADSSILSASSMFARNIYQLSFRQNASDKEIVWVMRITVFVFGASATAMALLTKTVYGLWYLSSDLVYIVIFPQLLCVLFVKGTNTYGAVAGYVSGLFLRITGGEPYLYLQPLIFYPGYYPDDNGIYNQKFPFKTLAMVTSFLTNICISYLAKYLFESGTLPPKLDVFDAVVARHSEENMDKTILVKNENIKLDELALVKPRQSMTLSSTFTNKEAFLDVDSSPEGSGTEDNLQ
# CHT inh: inhibitors of human choline transporter CHT; Q9GZV3; CHT-expressing cells, membrane potential dye, choline response; hits give low values; B-score at 10 µM; hit rate 0.86% among 310,000;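 active = B-score over 3 SD under the library average, and starting fluorescence ratio not unusually high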;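 note: choline stimulus applied at its EC90 after an EC20 pre-addition; B-score computed on integrated fluorescence ratio after choline addition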
# GPR7 antag: antagonists of human GPR7 (neuropeptides B/W receptor 1) | P48145 | GPR7-expressing cells, fluorescence antagonist assay | inhibition, % at 4.4 µM | hit rate 1.1% among 290,000 | AID 1861; in the data active = inhibition above about 16%, passing the limit was not always enough;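 note: cells stimulated with the agonist NPW; 0% = agonist with vehicle and 100% = vehicle without agonist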
# Kir21 inh: blocks the mouse Kir2.1 inward-rectifier potassium channel. P35561. hit rate 0.85% among 310,000. AID 1672. B-score at 10 µM. HEK293-Kir2.1, FluxOR thallium flux fluorescence; hits give low values;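 active = fluorescence ratio B-score at or below minus 3 SD of library scores, with starting-brightness B-score within 2 SD, cut at about -4.2 in these data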;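 note: channel flux triggered by added potassium and thallium sulfate stimulus; B-score of peak minus minimum fluorescence over baseline after thallium stimulus; more negative B-score means stronger Kir2.1 block with less thallium influx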
# The depositor's hits bear a star; i = inactive; nt = no result given.
SMILES,ANO1 block,TMEM16A act,CHT PAM,CHT inh,GPR7 antag,Kir21 inh
COc1ccccc1NS(=O)(=O)c1cc(-c2cc(C)no2)ccc1OC,100*,i,i,i,-3,-1.8
CC(=O)N(Cc1ccccc1C)c1cccc(C)c1C,i,i,i,i,-1,-4.6*
COc1ccc(NC(=S)N2CCC(NC(=O)C3CCCCC3)CC2)cc1,i,i,i,i,-5,0.63
Cc1ccc(Nc2c(F)c(F)c(F)c(F)c2C(=O)O)cc1,25*,i,i,i,-1,0.63
CC(=O)c1ccc(N2CCN(C(=O)CCC(=O)Nc3ccc4nc(N5CCN(C)CC5)cc(C)c4c3)CC2)cc1,i,i,i,i,-1,0.65
N=c1c2c(-c3ccccc3)c(-c3ccccc3)n(Cc3ccco3)c2ncn1CCCO,i,i,i,i,14,-5.5*
COc1ccc(C(=O)C2CCCN(Cc3ccc4nonc4c3)C2)cc1F (stereo not drawn),25*,i,i,i,3,-2.2
Cc1cccc(Nc2nc(NCc3ccco3)c3ccccc3n2)c1,25*,i,i,i,13,-14*
CCOC(=O)c1cnc2ccc(Br)cc2c1NCCO,i,i,i,i,4,-0.04
Cc1ccc(C(C(=O)NC2CCCCC2)N(C(=O)CCCC(=O)Nc2ccccn2)c2ccc3c(c2)OCCO3)cc1 (stereo not drawn),i,i,i,i,-4,-0.69
COc1ccc(NC(=O)CSc2c3c(nc4ccccc24)CCCC3)c(OC)c1,i,i,i,i,4,-4.7*
CCCN1CCN(CCCNC(=O)c2ccc3nc(N4CCCCC4)sc3c2)CC1,i,i,i,i,-9,-0.35
Nc1c(C(=O)Nc2ccccc2)sc2nc(-c3cccnc3)ccc12,i,nt,i,-4.9*,-1,-1.4
Cc1ccc(NC(=O)CSc2nn(-c3ccc(Cl)cc3)c(=S)s2)cc1S(=O)(=O)N(C)C,100*,i,i,i,3,-3
CSc1nc(N)nc2c1ncn2CC(=O)N1CCN(c2ccccn2)CC1,nt,i,nt,nt,nt,nt
CCOc1ccc(Br)cc1S(=O)(=O)N1CCSC1,i,i,i,i,-5,-5*
CC1CN(Cc2ccccc2)c2ccccc2NC1=S (stereo not drawn),i,i,i,i,0,-4.2*
CCOC(=O)c1ccc(NC(=S)N2CCSC2c2ccc(Cl)cc2)cc1 (stereo not drawn),100*,-7.7*,i,i,0,1.1
Cc1ccc(NCc2ccccc2)cc1,i,i,i,i,-10,-2.7
Cc1cccc(-n2ncc3c2CCCC3NC(=O)CCN2CCCO2)c1C (stereo not drawn),i,i,i,i,-7,-0.71
CCOc1ccc(NS(=O)(=O)c2cc(C(=O)N(CC)CC(=O)NCc3cccs3)ccc2C)cc1,i,i,i,i,nt,-0.21
CN(CCCNC(=O)CSc1cc(=O)n(C)c2cc(Cl)ccc12)Cc1ccccc1,i,i,i,i,21*,-2.9
OCCN1CCN(Cc2cccc(Oc3ccc(Cl)cc3)c2)CC1,i,i,i,i,12,-5.2*
Cc1cccnc1NC(=S)NC(=O)c1cccs1,25*,i,i,i,-1,0.47
Cc1ccc(C(=O)c2coc3c2C(=O)C(=O)c2ccccc2-3)cc1,i,i,i,i,11,-0.44
SMILES,ANO1 block,TMEM16A act,CHT PAM,CHT inh,GPR7 antag,Kir21 inh
COc1ccc(NS(=O)(=O)c2ccc(NC(=O)c3ccc(CN4CCOCC4)cc3)cc2)cc1,i,i,i,i,24*,0.51
C=CCNc1ncnc2c1cnn2-c1ccc(C)cc1C,i,i,i,i,0,-0.14
CCN(CC(=O)Nc1ccc2c(c1)OCCO2)C(=O)/C=C/c1cccc(C(F)(F)F)c1,nt,i,nt,nt,nt,nt
O=S(=O)(NCc1ccc(Cl)cc1)c1cccc2cccnc12,i,i,i,i,3,-4.5*
CCn1c(SCC(=O)Nc2nccs2)nnc1-c1ccc(S(=O)(=O)N2CCCCCC2)cc1,i,i,i,i,-1,1.2
CCOC(=O)Cn1nnnc1CN(Cc1ccccc1)Cc1cc2cc(CC)ccc2[nH]c1=O,25*,i,i,i,8,0.59
Clc1ccc(OCCCN2CCCCC2)c(Br)c1,i,-14*,i,i,1,-0.09
